# In PubChem BioAssay (EPA / NIEHS):
# Results filed as inconclusive are left out. The source made the active and inactive calls. How the source made its calls, unless noted: active means hit-call score of the fitted dose curve at least 0.9, where 1 is the maximum; inactive means score below 0.9.
# Experiments:
# [1] = read-out: Plasminogen activator inhibitor-1 (PAI1), SERPINE1 (gene 5054); assay: BSK_CASM3C_PAI1: BioMAP Diversity Plus: CASM3C Assay for Plasminogen activator inhibitor-1 (PAI1) Biomarker Activity (AID 2284284); settings: primary human coronary artery smooth muscle cells;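 further: PAI-1 protein level measured by ELISA 24 h after dosing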
# [2] = read-out: Monocyte Chemoattractant Protein-1 (MCP1), CCL2 (gene 6347); assay: BSK_hDFCGF_MCP1: BioMAP Diversity Plus: hDFCGF Assay for Monocyte Chemoattractant Protein-1 (MCP1) Biomarker Activity (AID 2284285); settings: primary human foreskin fibroblasts
# Procedure, shortened: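 Human foreskin fibroblasts (hDFCGF system) were exposed to compound and secreted MCP-1 was measured by ELISA after 24 hours. Activity was fitted relative to DMSO. Cytotoxicity was checked by SRB total-protein staining in parallel cultures.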
# [3] = read-out: Vascular cell adhesion molecule 1 (VCAM1), VCAM1 (gene 7412); assay: BSK_IMphg_VCAM1: BioMAP Diversity Plus: IMphg Assay for Vascular cell adhesion molecule 1 (VCAM1) Biomarker Activity (AID 2284286); settings: primary human endothelial cells with macrophages
# Procedure, shortened: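 Human venular endothelial cells co-cultured with macrophages; VCAM-1 quantified by ELISA 24 h after dosing, fitted in the positive direction against DMSO. Cytotoxicity was checked in parallel cultures by SRB total-protein staining (0.1% SRB after 10% TCA fixation, 560 nm).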
# [4] = read-out: Intercellular Adhesion Molecule 1 (ICAM1), ICAM1 (gene 3383); assay: BSK_hDFCGF_ICAM1: BioMAP Diversity Plus: hDFCGF Assay for Intercellular Adhesion Molecule 1 (ICAM1) Biomarker Activity (AID 2284287); settings: primary human foreskin fibroblasts
# Procedure, shortened: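 Primary human foreskin fibroblasts (hDFCGF system) dosed with chemical; ICAM-1 quantified by ELISA at 24 h relative to DMSO. Parallel SRB total-protein staining to assess overt cytotoxicity.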
# CD40, CD40 (gene 958) = assay: BSK_IMphg_CD40: BioMAP Diversity Plus: IMphg Assay for CD40 Biomarker Activity (AID 2284288); settings: primary human endothelial cells with macrophages
# Procedure, shortened: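 Venular endothelial cells co-cultured with macrophages (human primary), CD40 measured by ELISA 24 h after dosing. Positive-direction fit vs DMSO baseline; cytotoxicity tracked by SRB total-protein staining in parallel cultures.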
# [5] = read-out: TIMP metallopeptidase inhibitor 2 (TIMP2), TIMP2 (gene 7077); assay: BSK_hDFCGF_TIMP2: BioMAP Diversity Plus: hDFCGF Assay for TIMP metallopeptidase inhibitor 2 (TIMP2) Biomarker Activity (AID 2284289); settings: primary human foreskin fibroblasts
# Procedure, shortened: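 Primary human foreskin fibroblasts in the hDFCGF system, dosed for 24 h; TIMP-2 level measured by ELISA, fitted in the positive direction against DMSO; cytotoxicity checked in parallel by sulforhodamine B total protein staining.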
# [6] = read-out: Interleukin-1 alpha (IL1a), IL1A (gene 3552); assay: BSK_IMphg_IL1a: BioMAP Diversity Plus: IMphg Assay for Interleukin-1 alpha (IL1a) Biomarker Activity (AID 2284290); settings: primary human endothelial cells with macrophages
# Procedure, shortened: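 Human venular endothelial cells co-cultured with macrophages, IMphg system. IL-1α is measured by ELISA 24 h after dosing and fitted in the positive direction against DMSO. Cytotoxicity is assessed by SRB staining of parallel cultures.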
# [7] = read-out: E-selectin (Homo sapiens) (UniProt P16581); assay: BSK_IMphg_ESelectin: BioMAP Diversity Plus: IMphg Assay for Eselectin Biomarker Activity (AID 2284291); settings: primary human endothelial cells with macrophages
# Procedure, shortened: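 Human venular endothelial cell–macrophage co-culture, E-selectin measured by ELISA 24 h after chemical dosing. Signal fitted in the positive direction against DMSO as negative control and baseline.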
# [8] = BSK_IMphg_SRB: Viability Assessment in the BioMAP Diversity Plus: IMphg Assay (AID 2284292); settings: primary human endothelial cells with macrophages;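 further: measured one day after compound addition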
# Procedure, shortened: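 Human venular endothelial cells with macrophages, 24 h after chemical dosing; total protein by 0.1% SRB staining after 10% TCA fixation, read at 560 nm. Positive-direction fitting versus DMSO baseline.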
# [9] = read-out: Macrophage colony-stimulating factor (MCSF), CSF1 (gene 1435); assay: BSK_IMphg_MCSF: BioMAP Diversity Plus: IMphg Assay for Macrophage colony-stimulating factor (MCSF) Biomarker Activity (AID 2284293); settings: primary human endothelial cells with macrophages
# Procedure, shortened: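 Co-culture of human venular endothelial cells and macrophages, 24 hours of chemical exposure. M-CSF quantified by ELISA, with parallel SRB total-protein staining for cytotoxicity; activity fitted relative to DMSO.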
# [10] = read-out: Interleukin-10 (IL10), IL10 (gene 3586); assay: BSK_IMphg_IL10: BioMAP Diversity Plus: IMphg Assay for Interleukin-10 (IL10) Biomarker Activity (AID 2284294); settings: primary human endothelial cells with macrophages
# Procedure, shortened: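 Human venular endothelial cells cocultured with macrophages, dosed 24 h; IL-10 measured by ELISA, activity relative to DMSO. Cytotoxicity assessed in parallel cultures by sulforhodamine B total-protein staining.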
# [11] = BSK_IMphg_SRB.Mphg: Macrophage Viability Assessment in the BioMAP Diversity Plus: IMphg Assay (AID 2284295); settings: primary human endothelial cells with macrophages
# Procedure, shortened: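 Venular endothelial cells co-cultured with macrophages, read 24 h after dosing. Total protein measured by 0.1% SRB staining after 10% TCA fixation, absorbance at 560 nm. Fitted in positive direction against DMSO baseline.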
# [12] = read-out: Thrombomodulin, THBD (gene 7056); assay: BSK_LPS_Thrombomodulin: BioMAP Diversity Plus: LPS Assay for Thrombomodulin Biomarker Activity (AID 2284296); settings: primary human HUVEC with PBMC
# Procedure, shortened: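 Human umbilical vein endothelial cells co-cultured with PBMC and stimulated with LPS; cell-surface thrombomodulin measured by ELISA 24 hours after compound. Gain or loss versus DMSO; cytotoxicity checked by SRB staining in parallel cultures.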
# CD69, CD69 (gene 969) = assay: BSK_LPS_CD69: BioMAP Diversity Plus: LPS Assay for CD69 Biomarker Activity (AID 2284303); settings: primary human HUVEC with PBMC
# Procedure, shortened: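 Human umbilical vein endothelial cells co-cultured with PBMC under LPS stimulation, chemical exposure 24 h; cell-surface CD69 measured by ELISA and fitted in the positive direction versus DMSO.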
# TTR (gene 7276) = assay: CCTE_GLTED_hTTR_0.5uM: CCTE's human Transthyretin (hTTR) Inhibition Assay, with 0.5uM TTR, Great Lakes Toxicology and Ecology Division (GLTED) Lab (AID 2284320)
# Procedure, shortened: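 Cell-free displacement assay in which human TTR at 0.5 uM was incubated with test chemical for 2 h. Displacement of the ANSA probe was read by fluorescence at 380 nm excitation/475 nm emission. Loss of signal was fitted in the positive direction versus DMSO.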
# IYD (gene 389434) = assay: CCTE_GLTED_hIYD: CCTE's human Iodotyrosine Deiodinase (xIYD) Inhibition Assay, Great Lakes Toxicology and Ecology Division (GLTED) Lab (AID 2284317; active means hit-call score of the fitted dose curve at least 0.9, where 1 is the maximum;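 further: cell-free human IYD enzyme made in baculovirus insect cells; iodide freed from monoiodotyrosine measured by cerium arsenite color change at 420 nm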)
# Procedure, shortened: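 Human IYD expressed in a baculovirus-insect cell system was incubated 3 h with monoiodotyrosine and test chemical. Released iodide, separated on Dowex columns, was quantified by the Sandell-Kolthoff reaction at 420 nm; plates were normalized to MNT and DMSO/NaOH controls.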
# [13] = CCTE_Deisenroth_5AR_NBTE_donor: CCTE's 5alpha-reductase NanoBRET Target Engagement Assay […], Deisenroth Lab (AID 2284319); settings: actives raise or lower the signal
# Procedure, shortened: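 SRD5A2-NanoLuc, HEK293T, 20 h expression. Chemical 10 nM - 29.9 uM, 8 conc, duplicate; 3 h preincubation + 2 h testosterone tracer. Nano-Glo substrate plus extracellular NanoLuc inhibitor; donor lum 460 nm. DMSO baseline, bidirectional fit.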
# SRD5A2 (gene 6716) = assay: CCTE_Deisenroth_5AR_NBTE_ratio: CCTE's 5alpha-reductase NanoBRET Target Engagement Assay - Ratio, Deisenroth Lab (AID 2284322); settings: actives raise or lower the signal
# Procedure, shortened: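 Reverse-transfect HEK293T with pNLF1-C-SRD5A2, express 20 h. Pre-incubate cells with chemical 3 h (8-point series, 10 nM - 29.9 uM, duplicate). Add testosterone tracer, 2 h more. Add substrate/inhibitor, read donor and acceptor emission.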
# [14] = CCTE_Deisenroth_5AR_NBTE_acceptor: CCTE's 5alpha-reductase NanoBRET Target Engagement Assay - Autofluorescence Screen, Deisenroth Lab (AID 2284321); settings: actives raise or lower the signal;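 further: compound fluorescence in the acceptor channel under 460 nm excitation flags autofluorescence artifacts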
# Procedure, shortened: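 Using three independent plate-reader runs, nominal 100 uM chemicals were checked for intrinsic fluorescence (ex 460 nm). DMSO defined the baseline for bidirectional fitting.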
# [15] = CCTE_Mundy_HCI_iCellGluta_NOG_NeuronCount: CCTE's Neurite Outgrowth Assay in iCellGluta cells for Neuron Count, Mundy Lab (AID 2284340; active means hit-call score of the fitted dose curve at least 0.9, where 1 is the maximum;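 further: cells fixed about 48 h after compound addition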)
# Procedure, shortened: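 Neuron count read by automated high-content imaging of Hoechst 33342 and betaIII-tubulin/Alexa Fluor-488 labelling in human iPSC glutamatergic neurons. Activity fitted relative to DMSO.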
# Chain of E-selectin (Homo sapiens) (P16581 whole entry, looked up): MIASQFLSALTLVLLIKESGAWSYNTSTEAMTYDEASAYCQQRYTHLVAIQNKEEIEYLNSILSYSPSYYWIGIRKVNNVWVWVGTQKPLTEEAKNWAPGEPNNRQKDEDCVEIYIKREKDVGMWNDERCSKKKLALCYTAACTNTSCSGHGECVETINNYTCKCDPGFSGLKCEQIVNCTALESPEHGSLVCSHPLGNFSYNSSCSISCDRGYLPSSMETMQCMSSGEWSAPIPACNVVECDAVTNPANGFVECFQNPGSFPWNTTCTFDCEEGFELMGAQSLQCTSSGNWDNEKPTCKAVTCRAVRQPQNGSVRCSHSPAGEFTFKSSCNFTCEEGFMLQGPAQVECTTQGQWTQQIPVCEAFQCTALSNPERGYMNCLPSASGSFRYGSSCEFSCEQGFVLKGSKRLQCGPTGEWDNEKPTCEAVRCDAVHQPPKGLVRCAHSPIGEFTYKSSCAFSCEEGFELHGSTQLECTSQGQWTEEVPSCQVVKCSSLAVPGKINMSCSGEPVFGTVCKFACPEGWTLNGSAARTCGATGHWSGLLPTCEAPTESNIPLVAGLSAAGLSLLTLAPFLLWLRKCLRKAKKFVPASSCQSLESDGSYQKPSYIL
smiles,measurement,setting,value
FC(F)(F)C(F)(F)C(F)(F)C(F)(F)C(F)(F)C(F)(F)C(F)(F)CCI,outcome,[1],inactive
same,outcome,[2],inactive
same,outcome,[3],inactive
same,outcome,[4],inactive
same,outcome,"CD40, CD40 (gene 958)",inactive
same,outcome,[5],inactive
same,outcome,[6],inactive
same,outcome,[7],inactive
same,outcome,[8],inactive
same,outcome,[9],inactive
same,outcome,[10],inactive
same,outcome,[11],inactive
same,outcome,[12],inactive
same,outcome,"CD69, CD69 (gene 969)",inactive
same,AC50,TTR (gene 7276),22.5 µM (active)
CCCCCCCCn1sc(Cl)c(Cl)c1=O,AC50,IYD (gene 389434),100 µM (active)
CCCCCCCCCCCCCC[P+](CCCC)(CCCC)CCCC,AC50,IYD (gene 389434),97.6 µM (active)
same,AC50,[13],13.1 µM (active)
same,AC50,SRD5A2 (gene 6716),22.9 µM (active)
CCCCCCCC/C=C\CCCCCCCC(=O)N(C)CC(=O)O,AC50,IYD (gene 389434),58.2 µM (active)
same,outcome,[13],inactive
same,outcome,[14],inactive
same,outcome,SRD5A2 (gene 6716),inactive
OCCCCC(F)(F)C(F)(F)C(F)(F)C(F)(F)F,outcome,[1],inactive
same,outcome,[2],inactive
same,outcome,[3],inactive
same,outcome,[4],inactive
same,outcome,"CD40, CD40 (gene 958)",inactive
same,outcome,[5],inactive
same,outcome,[6],inactive
same,outcome,[7],inactive
same,outcome,[8],inactive
same,outcome,[9],inactive
same,outcome,[10],inactive
same,outcome,[11],inactive
same,outcome,[12],inactive
same,outcome,"CD69, CD69 (gene 969)",inactive
same,outcome,[15],inactive
NC(=O)C(F)(F)C(F)(F)C(F)(F)C(F)F,outcome,[1],inactive
same,outcome,[2],inactive
same,outcome,[3],inactive
same,outcome,[4],inactive
same,outcome,"CD40, CD40 (gene 958)",inactive
same,outcome,[5],inactive
same,outcome,[6],inactive
same,outcome,[7],inactive
same,outcome,[8],inactive
same,outcome,[9],inactive
same,outcome,[10],inactive
same,outcome,[11],inactive
same,outcome,[12],inactive
same,outcome,"CD69, CD69 (gene 969)",inactive
same,AC50,TTR (gene 7276),45.2 µM (active)
CCCCCCCC/C=C\CCCCCCCC(=O)OCC(O)CO (stereo not given),AC50,IYD (gene 389434),68.1 µM (active)
O=C(O)C(F)(F)C(F)(F)C(F)(F)OC(F)(F)F,outcome,[1],inactive
same,outcome,[2],inactive
same,outcome,[3],inactive
same,outcome,[4],inactive
same,outcome,"CD40, CD40 (gene 958)",inactive
same,outcome,[5],inactive
same,outcome,[6],inactive
same,outcome,[7],inactive
same,outcome,[8],inactive
same,outcome,[9],inactive
same,outcome,[10],inactive
same,outcome,[11],inactive
same,outcome,[12],inactive
same,outcome,"CD69, CD69 (gene 969)",inactive
same,AC50,TTR (gene 7276),4.54 µM (active)
same,outcome,[15],inactive
O=C(Cl)C(F)(F)C(F)(F)C(F)(F)C(F)(F)C(F)(F)C(F)(F)C(F)(F)F,outcome,[1],inactive
same,outcome,[2],inactive
same,outcome,[3],inactive
same,outcome,[4],inactive
same,outcome,"CD40, CD40 (gene 958)",inactive
same,outcome,[5],inactive
same,outcome,[6],inactive
same,outcome,[7],inactive
same,outcome,[8],inactive
same,outcome,[9],inactive
same,outcome,[10],inactive
same,outcome,[11],inactive
same,outcome,[12],inactive
same,outcome,"CD69, CD69 (gene 969)",inactive
same,AC50,TTR (gene 7276),0.599 µM (active)
